The text below walks through data of PubChem BioAssay (NCATS).

Molecules are shown by their SMILES. Several values for one entry are separate records, joined by “and”; a condition that tells them apart may be missing. Equal values may be shown once. A number with no mark means an inactive call. Results filed as inconclusive are left out. Activity calls are given as the source filed them. Unless noted, calls come from the whole dose curve; as a rule, active = well fitted curve in the direction sought with a large enough effect; inconclusive = small, poorly fitted or top-dose-only effect, or another doubt; inactive = no such curve, though single readings can be large; an effect the other way counts as inactive or inconclusive.

Assay [1] in a line: Cell Viability - Jurkat (AID 426;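 active = dose-dependent loss of cell ATP signal giving a full or clear fitted curve, ranked by lower potency value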; note: potency is the fitted concentration of half-maximal effect). The following applies: qHTS. A digest of the protocol:
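Cytotoxicity was scored as loss of cellular ATP, measured by luciferase-based luminescence, in Jurkat clone E6-1 cells after 40 h compound treatment; tamoxifen and doxorubicin served as positive controls.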
A general note: qHTS replaces the single test concentration by a dilution series.

A short description of assay [2]: Cell Viability - Hek293 (AID 427;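 active = compounds whose dose-response curve shows a full or clear partial loss of cell viability, called from curve shape rather than a numeric limit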;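 note: potency is the fitted concentration of half-maximal effect; cells exposed to compound for 40 hours at 37 °C before reading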). The following applies: qHTS. The essentials:
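HEK293 cells in complete medium were exposed to compound for 40 hr at 37 °C, then cellular ATP was read by CellTiter-Glo luminescence. Data were normalized to DMSO (basal) and 100 uM tamoxifen (100% inhibition), and AC50 came from Hill fits.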

Assay [3] is described as follows: Cell Viability - HepG2 (AID 433; calls by dose curve;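 note: potency is the fitted concentration of half-maximal effect; potency for ATP loss meaning cytotoxicity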). The following applies: qHTS. The essentials:
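HepG2 hepatocellular carcinoma cells (1500/well) were treated with compounds for 40 h at 37 °C in complete medium; intracellular ATP was read by CellTiter-Glo luminescence. Data were normalized to DMSO and 100 uM tamoxifen, and AC50 came from Hill fits.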

The nature of assay [4]: Cell Viability - SK-N-SH (AID 435; calls by dose curve;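 note: potency is the fitted concentration of half-maximal effect; compound exposure lasted 40 h at 37 °C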). Particulars: SK-N-SH neuroblastoma cell viability qHTS. The essentials:
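SK-N-SH human neuroblastoma cells (1500/well) were exposed to compounds in complete medium for 40 h at 37 °C, and intracellular ATP was then measured by CellTiter-Glo luminescence. AC50 was taken from Hill fits, normalized to DMSO and 100 uM tamoxifen.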

Assay [5] deals with Mitogen-activated protein kinase 10 (Mus musculus) (UniProt Q61831). Nature of the assay: JNK3 AlphaScreen Assay (AID 530; active = well fitted curve in either direction with a large enough effect, not every such curve was filed as active;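 note: kinase came from lysate of stimulated human HepG2 cells; signal reports phosphorylation of biotinylated GST-cJun 1-79 at Ser73 with 10 µM ATP; % is set by controls: 0 for no effect and ±100 for the full control effect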). The following applies: JNK3 lysate, c-Jun phosphorylation; series mostly up to 57.1 µM. A digest of the protocol:
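Kinase buffer: 20 mM Tris-HCl pH 7.6, 10 mM MgCl2, 1 mM DTT, 0.1 mM Na3VO4, 0.01% Tween-20; ATP 10 uM. Substrate biotin-GST-cJun(1-79), enzyme from activated HepG2 lysates. Detection by Ser73 phospho-antibody AlphaScreen.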
On the technique in general: Alpha assays give light when donor and acceptor beads are brought close together.

The nature of assay [6]: Cell Viability - NIH 3T3 (AID 541).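 Note: plate controls were DMSO alone for no effect and tamoxifen positive control for full effect; nearly all actives have a fitted effect of over 25% in size.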 Particulars: NIH 3T3 cell viability, qHTS; activity change, negative = cytotoxicity: at 92.2 µM (top of the series). The essentials:
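In this cytotoxicity screen, acute toxicity is scored as an ATP drop measured by CellTiter-Glo in NIH 3T3 fibroblasts following a 40 hr, 37 °C incubation with compound.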

Assay [7] can be described thus: Cell Viability - H-4-II-E (AID 543). Note: % is set by controls: 0 for no effect and ±100 for the full control effect; nearly all actives have a fitted effect of over 35% in size. Particulars: H-4-II-E rat hepatoma viability; series mostly up to 92.2 µM. A digest of the protocol: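 AC50 from Hill-modelled qHTS concentration-response curves. H-4-II-E rat hepatoma cells in complete medium, 40 hr exposure at 37 °C, viability by CellTiter-Glo ATP luminescence.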
Assay [8] is described as follows: Cell Viability - Mesenchymal (AID 546).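 Note: cells exposed to compound for 40 hours before reading.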 The following applies: mesenchymal cells viability, qHTS; activity change, negative = cytotoxicity: at 91.7 µM (top of the series). The essentials: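 CellTiter-Glo luminescence (intracellular ATP, 20 min room temperature) after 40 hr compound exposure at 37 °C of 1000 glomerulus-derived human kidney mesenchymal cells/well; AC50 values obtained by fitting qHTS concentration-response data to the Hill equation.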

Assay [9] can be described thus: Cellular Toxicity (caspase-3) HepG2 (AID 654).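 Note: cells exposed to compound for 16 hours before reading; 0% = DMSO alone and 100% = caspase signal from 100 µM tamoxifen.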 The following applies: HepG2 caspase-3 activation, luminescence, 0% = DMSO only, 100% = tamoxifen; series mostly up to 92.2 µM. A digest of the protocol: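 Concentration-response AC50 values reflect caspase-3/7 induction in HepG2 cells after 16 hours of compound exposure, quantified by luminescence from liberated aminoluciferin and referenced to 100 uM tamoxifen as full stimulation.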

A short description of assay [10]: Cellular Toxicity (caspase-3) HUV-EC-C (AID 656). Particulars: HUV-EC-C cells, caspase-3 activation (apoptosis), vehicle = 0, 100 µM tamoxifen = 100%; series mostly up to 92.2 µM. The essentials:
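HUV-EC-C endothelial cells, 1000/well, were pre-incubated 5 hr at 37°C, then exposed to compounds for 16 hr at 37°C. Caspase-Glo 3/7 luminescence was read after 20 min at room temperature. AC50 came from Hill fits, normalized to DMSO and 100 uM tamoxifen.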

Assay [11] in a line: Cellular Toxicity (caspase-3) BJ (AID 658). The following applies: BJ fibroblasts, luminescence, normalized: DMSO 0%, staurosporine 100%; series mostly up to 91.7 µM. A digest of the protocol:
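Caspase-Glo 3/7 luminescence, read 1 hr after reagent at room temperature, in normal BJ fibroblasts exposed 16 hours at 37 °C. AC50 values from Hill-equation concentration-response, scaled between DMSO basal and 10 uM staurosporine as 100%.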

A short description of assay [12]: Cellular Toxicity (caspase-3) MRC-5 (AID 659). Particulars: MRC-5 cells, luminescence, normalized: DMSO 0%, 10 µM staurosporine 100%; series mostly up to 91.7 µM. The essentials:
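Luminescent Caspase-Glo 3/7 read-out (1 h, room temperature) after a 16 h, 37 °C compound exposure of MRC-5 lung fibroblasts at 1500 cells/well. Concentration-response AC50 from Hill equation; 0% DMSO, 100% 10 uM staurosporine.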

A short description of assay [13]: Cellular Toxicity (caspase-3) Mesangial (AID 660).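 Note: combined caspase 3 and 7 activity read by Caspase-Glo luminescence; cells exposed to compound for 16 h before the caspase read.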 Particulars: mesangial cells, normalized: DMSO 0%, 100 µM tamoxifen 100%; series mostly up to 91.7 µM. A digest of the protocol: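 AC50 values come from Hill-equation fits of caspase 3/7 activation, measured as Caspase-Glo luminescence in human glomerular mesangial cells exposed to compound for 16 h at 37 °C; 100% set by 100 uM tamoxifen.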

Assay [14] is described as follows: Cellular Toxicity (caspase-3) NIH 3T3 (AID 666). The following applies: NIH 3T3 caspase-3 activation, apoptosis/toxicity, 0% DMSO, 100% is 100 µM tamoxifen; series mostly up to 92.2 µM. The essentials: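 Activity: caspase-3/7 induction, NIH 3T3 cells, 16 hr treatment at 37°C, luminescent Caspase-Glo detection; AC50 via Hill equation.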
A short description of assay [15]: Cellular Toxicity (caspase-3) Renal Proximal Tubule (AID 667).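 Note: cells exposed to compound for 16 hours at 37 °C before detection.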 Particulars: renal proximal tubule cells, primary cells freshly taken from rat, solvent-only wells 0%, staurosporine 100%; series mostly up to 91.7 µM. A digest of the protocol:
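Primary rat proximal tubule cells, 1000/well, 5 h plating at 37 °C, then compound 16 h at 37 °C. Caspase-Glo 3/7 reagent, 1 h RT, luminescence. Normalized to DMSO (basal) and 10 uM staurosporine (100%); Hill-fit AC50.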

A short description of assay [16]: MultiTox-Fluor Cytotoxicity Assay - LYMP1-003 - Live Cells (AID 962).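 Note: 0% = DMSO only and full loss = 92 µM tetraoctylammonium bromide; cytotoxic hits lower the live-cell protease signal.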 Particulars: LYMP1-003 lymphoblastoid cells, MultiTox-Fluor live-cell protease fluorescence; series mostly up to 92.2 µM. A digest of the protocol:
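Human lymphoblastoid line LYMP1-003 in complete culture medium, treated 16 hr with titrated compounds. Viable cells quantified via cell-permeant GF-AFC substrate fluorescence; AC50 derived by Hill fitting.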

Assay [17] can be described thus: Cell Viability - LYMP1-003 - Assay at 40 hr (AID 964). Note: % is set by controls: 0 for no effect and ±100 for the full control effect; nearly all actives have a fitted effect of over 60% in size. The following applies: LYMP1-003 lymphoblastoid viability; series mostly up to 92.2 µM. A digest of the protocol: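 Acute toxicity is scored as a concentration-dependent loss of intracellular ATP in LYMP1-003 cells (2500/well, complete medium) after 40 hr at 37 C, measured by CellTiter-Glo luminescence; AC50 values derive from standard Hill modelling.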

The nature of assay [18]: Cell Viability - LYMP2-011 (AID 969).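 Note: cells exposed to compound for 24 hours; 0% = DMSO only and full inhibition = 92 µM tetraoctylammonium bromide; nearly all actives have a fitted effect of over 60% in size.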 The following applies: LYMP2-011 lymphoblastoid cells viability; series mostly up to 92.2 µM. A digest of the protocol:
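Cells seeded at 2500 per well rest 5 hr before compound addition, then incubate 24 hr at 37 C. CellTiter-Glo reagent is added for 30 min at room temperature before luminescence detection.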

A short description of assay [19]: qHTS Assay for Identification of Small Molecule Inducers of Hypoxia Response (AID 2120; active = well fitted curve in the direction sought with a large enough effect in the signal ratio, with a control signal flat, not every such curve was filed as active; the % refers to the signal ratio; note: 0% is about no effect). Particulars: hypoxia response reporter cells, beta-lactamase ratio readout; series mostly up to 104 µM. The essentials:
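HRE-bla ME-180, 2500 cells/well, 0.5% dialyzed FBS medium; cpd titration, 17 h 37 degrees C; CCF4 2.5 h RT; Ex 405, Em 460/530 ratio -> %Activity, AC50.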

The target of assay [20] is Peroxisome proliferator-activated receptor alpha (Homo sapiens) (UniProt Q07869). Description: qHTS assay for small molecule agonists of the peroxisome proliferator-activated receptor alpha (PPARalpha) signaling pathway (AID 651778). Note: % of control where 0% means no effect. The following applies: PathHunter PPARalpha complementation, chemiluminescence, 6 h; max response: hits give high values. A digest of the protocol: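 Chemiluminescence from complemented enzyme reported PPARalpha activation in cells after 6 hr of compound treatment at 37 C. The detection reagent was incubated for 60 min at room temperature, and compounds were scored as agonists.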
Peroxisome proliferator-activated receptor alpha (Homo sapiens), sequence (Q07869 whole entry, looked up): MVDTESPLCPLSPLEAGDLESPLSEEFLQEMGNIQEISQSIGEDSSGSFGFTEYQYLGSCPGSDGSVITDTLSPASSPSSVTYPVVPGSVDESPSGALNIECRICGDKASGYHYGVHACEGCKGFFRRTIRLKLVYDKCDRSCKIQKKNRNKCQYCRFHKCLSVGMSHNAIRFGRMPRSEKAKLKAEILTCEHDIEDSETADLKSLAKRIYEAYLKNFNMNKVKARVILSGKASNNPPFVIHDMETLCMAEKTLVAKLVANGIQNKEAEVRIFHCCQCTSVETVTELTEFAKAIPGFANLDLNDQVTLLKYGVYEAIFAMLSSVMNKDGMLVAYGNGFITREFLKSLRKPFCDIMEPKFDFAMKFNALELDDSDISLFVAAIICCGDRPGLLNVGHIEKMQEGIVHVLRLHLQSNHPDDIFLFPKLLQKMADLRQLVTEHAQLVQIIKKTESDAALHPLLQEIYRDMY

Take `COc1c2ccoc2cc2oc(=O)ccc12`: the Potency in [1], in assay [2], in [3] and in [4] was over 92 µM each time. The Potency result in [5], in [6], in [7], in assay [16], in assay [17] and in assay [18] was “inactive” in each case. Moreover, in assay [8], the activity change, negative = cytotoxicity is -14.2%. In addition, the molecule was called inactive in assay [9], in [10], in assay [11], in [12], in [13] and in assay [14]. The molecule was classed as inactive in assay [15] and in [19]. The max response in assay [20] is -2.53%.
On to `c1ccccc1`, for which the Potency in [1], in assay [2], in [3] and in assay [4] was over 92 µM throughout. The Potency entry in assay [5], in [6], in assay [7], in assay [16], in [17] and in assay [18] was “inactive” each time. Also, the activity change, negative = cytotoxicity in assay [8] is 7.51% and 0.0243%. Moreover, the outcome in assay [9], in assay [10], in [11], in assay [12], in assay [13] and in [14] was inactive. The result in [15] and in assay [19] was inactive. Also, the max response in assay [20] was -1.87% [middle of 4 runs].
As to `CCCCCCCCO`, the Potency in assay [1], in assay [2], in [3] and in assay [4] was over 92 µM each time. The Potency entry in [5], in [6], in assay [7], in [16], in assay [17] and in [18] was “inactive” throughout. The activity change, negative = cytotoxicity in [8] was -3.19%. Moreover, the call in assay [9], in [10], in [11], in assay [12], in [13] and in assay [14] was inactive. Also, the molecule was called inactive in assay [15] and in assay [19]. In [20], the max response was 2.47% and -5.18% and -0.424%.
For the molecule `COC(=O)c1ccc(C=O)cc1`, the Potency in assay [1], in [2], in [3] and in assay [4] was over 92 µM each time. Further, the Potency entry in assay [5], in assay [7], in [16], in assay [17] and in [18] was “inactive” each time. Further, the activity change, negative = cytotoxicity is -110% (active) in [6] and -7.99% in assay [8]. Moreover, the result in assay [9], in assay [10], in assay [11], in assay [12], in assay [13] and in assay [14] was inactive. In addition, the result in assay [15] and in [19] was inactive. In assay [20], the max response is -7.41% and -4.28%.
